In PubChem BioAssay (Tox21):
Inconclusive results are not listed. A call without a number means that no potency is given here. The source holds several records for some structures; these can differ, active in one and inactive in another. Activity calls are given as the source filed them. The call rests on the fitted dose curve.

target: Muscarinic acetylcholine receptor M1 (Homo sapiens) (UniProt P11229); test: Cholinergic receptor muscarinic 1 (CHRM1) small molecule antagonists, cell-based qHTS assay (AID 1963588); conditions: CHRM1-CHO antagonist mode, calcium flux fluorescence; series mostly up to 61.5 µM; activity, negative = inhibition: at the top concentration; further: nearly all actives have a fitted effect of over 40% in size
Description: National Center for Advancing Translational Sciences [NCATS]
Division of Preclinical Innovation [DPI]
U.S. Environmental Protection Agency [EPA]
National Institutes of Environmental Health Sciences [NIEHS]
National Toxicology Program [NTP]
U.S. Food and Drug Administration [FDA]
The CHRM1 is a muscarinic receptor. This receptor plays a crucial role in learning and memory processes and has long been identified as a promising therapeutic target for the improvement of cognitive decline in Alzheimer's disease (AD). The CHRM1-CHO cell line stably expressing human muscarinic acetylcholine receptor M1 (CHRM1) can be used for screening agonists and antagonists of interactions between CHRM1 and its ligands. The CHRM1-CHO Calcium Flux Assay is a homogeneous fluorescence-based assay for detecting the intracellular calcium level using FDSS kinetic plate reader system.
Tox21 Assay Protocol Summary:
CHRM1-CHO cells were dispensed at 1000 cells/3uL/well in 1536-well black-clear bottom plates using a Multidrop Dispenser. After the assay plates were incubated at a 37 C/5% CO2 incubator for 18 h, 3 uL of Dye Loading Buffer was transferred to the assay plate by a Flying Reagent Dispenser. The assay plates were incubated at 37 C for 1h. For antagonist mode, 23 nL of compounds dissolved in DMSO, positive controls or DMSO only was transferred to the assay plate by a pin tool. After 5 min incubation at room temperature, 1.5 uL of acetylcholine at 50nM was added to each well. The fluorescence intensity in the plates was measured using FDSS 7000EX kinetic plate reader for 3 min at 1 sec intervals. Each test compound was measured at 15 concentrations in three independent runs.
Potency means the concentration at half of the fitted maximal effect.

Sequence of Muscarinic acetylcholine receptor M1 (Homo sapiens) (P11229 whole entry, looked up): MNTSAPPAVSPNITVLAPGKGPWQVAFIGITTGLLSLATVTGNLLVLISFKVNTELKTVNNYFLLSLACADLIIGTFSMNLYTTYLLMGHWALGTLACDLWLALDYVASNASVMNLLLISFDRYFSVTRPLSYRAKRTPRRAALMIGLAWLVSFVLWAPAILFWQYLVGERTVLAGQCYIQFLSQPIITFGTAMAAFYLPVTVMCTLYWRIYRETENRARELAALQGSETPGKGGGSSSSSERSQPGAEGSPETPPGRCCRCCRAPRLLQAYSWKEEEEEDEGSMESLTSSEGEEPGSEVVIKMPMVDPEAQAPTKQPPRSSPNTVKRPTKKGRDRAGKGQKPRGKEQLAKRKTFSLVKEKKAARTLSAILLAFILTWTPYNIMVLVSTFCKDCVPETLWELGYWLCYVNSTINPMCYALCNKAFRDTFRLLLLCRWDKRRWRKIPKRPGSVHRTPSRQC

How did the Potency turn out when `Cc1ccc(N)cc1` was run?
The Potency was “inactive”.

With `COS(=O)(=O)OC` as the compound, how does the Potency read?
The Potency was “inactive”.

With `Nc1cccc(Cl)c1` as the compound, how does the Potency read?
Its Potency is “inactive”.

Which “activity, negative = inhibition” value does the source give for `CCOS(C)(=O)=O` here?
Its value is -5.16% (inactive).

Which “activity, negative = inhibition” value does the source give for `COC(=O)c1ccccc1C(=O)OC` here?
The value was -10.9% (inactive).

With `OCCOc1ccccc1` as the compound, how does the Potency read?
Its Potency is “inactive”.

With `CCOc1ccc(N)cc1` as the compound, how does the “activity, negative = inhibition” value read?
Its value is 29.5% (inactive).

For `C1CN2CCC1CC2`, which “activity, negative = inhibition” value is on record?
Its value is 10.5% [at 28.3 µM] (inactive).

Which “activity, negative = inhibition” value does the source give for `CC(C=O)Cc1ccc2c(c1)OCO2` (stereo not given) here?
Its value is 21.5% (inactive).

With `COP(=S)(OC)SCn1nnc2ccccc2c1=O` as the compound, how does the Potency read?
Its Potency is “inactive”.

`O=S(=O)(Oc1ccc(Cl)cc1)c1ccc(Cl)cc1` was tested. Which Potency did it give?
The Potency was “inactive”.

For `CCOC(=O)CP(=O)(OCC)OCC`, which “activity, negative = inhibition” value is on record?
The value was 2.09% (inactive).

With `CCCCOC(=O)c1ccccc1C(=O)OCCCC` as the compound, how does the Potency read?
Its Potency is “inactive”.

Which Potency does the source give for `Cc1ccc(N)c(N)c1` here?
The Potency was “inactive”.

For `COc1ccc2c3c1O[C@H]1[C@H](O)CC[C@H]4[C@@H](C2)N(C)CC[C@@]341`, which “activity, negative = inhibition” value is on record?
Its value is -5.62% (inactive).

Which “activity, negative = inhibition” value does the source give for `CCNc1nc(NCC)nc(SC)n1` here?
Its value is 0.498% (inactive).

For `C=CC(=O)OCCO`, which Potency is on record?
Its Potency is “inactive”.

How did the Potency turn out when `CC(c1ccc(O)cc1)c1ccc(O)cc1` was run?
Its Potency is 15.7 µM (active) and inactive.

`CNC(=O)O/N=C/C(C)(C)S(C)(=O)=O` was tested. Which Potency did it give?
Its Potency is “inactive”.

For `CCOC(=O)C(c1c(O)c2ccccc2oc1=O)c1c(O)c2ccccc2oc1=O`, which “activity, negative = inhibition” value is on record?
Its value is 1.93% [at 28.3 µM] (inactive).

For `CN(CCCC(=O)c1cccnc1)N=O`, which “activity, negative = inhibition” value is on record?
The value was 14.9% (inactive).

How did the “activity, negative = inhibition” value turn out when `CCN(C)N=O` was run?
Its value is 3.81% (inactive).

Which “activity, negative = inhibition” value does the source give for `Oc1ccc(C(c2ccc(O)cc2)(C(F)(F)F)C(F)(F)F)cc1` here?
The value was 15.2% (inactive).

Which Potency does the source give for `Nc1ccc(Cl)cc1` here?
Its Potency is “inactive”.

With `Nc1ccncc1` as the compound, how does the Potency read?
Its Potency is “inactive”.

For `O=S(=O)(Cl)Cl`, which “activity, negative = inhibition” value is on record?
The value was 6.31% (inactive).

For `C=CC1(C)OC(=O)N(c2cc(Cl)cc(Cl)c2)C1=O` (stereo not given), which Potency is on record?
The Potency was “inactive”.

Which “activity, negative = inhibition” value does the source give for `NC1(c2ccccc2)CCCCC1` here?
The value was -2.53% (inactive).

For `O=C1CCCN1`, which Potency is on record?
The Potency was “inactive”.

For `CC(C)NC(C)C`, which Potency is on record?
Its Potency is “inactive”.

How did the Potency turn out when `CC12CC1(C)C(=O)N(c1cc(Cl)cc(Cl)c1)C2=O` (stereo not given) was run?
The Potency was “inactive”.

How did the Potency turn out when `C[N+](C)(C)C` was run?
The Potency was “inactive”.

Which Potency does the source give for `CC1=C(C(=O)Nc2ccccc2)SCCO1` here?
The Potency was “inactive”.

Which “activity, negative = inhibition” value does the source give for `O=[N+]([O-])O[C@H]1CO[C@H]2[C@@H]1OC[C@H]2O[N+](=O)[O-]` here?
Its value is 15.9% [at 28.3 µM] (inactive).

How did the Potency turn out when `COC(=O)c1ccccc1N` was run?
The Potency was “inactive”.

For `ClC1=C(Cl)C2(Cl)C3C(Cl)C(Cl)CC3C1(Cl)C2(Cl)Cl` (stereo not given), which Potency is on record?
The Potency was “inactive”.

How did the “activity, negative = inhibition” value turn out when `CC(=O)[C@H]1CC[C@H]2[C@@H]3CC[C@H]4C[C@](C)(O)CC[C@]4(C)[C@H]3CC[C@]12C` was run?
Its value is -5.83% [at 28.3 µM] (inactive).

With `O=C1C2CC=CCC2C(=O)N1SC(Cl)(Cl)Cl` (stereo not given) as the compound, how does the Potency read?
The Potency was “inactive”.

For `C[C@H]1CCCC(=O)CCC/C=C/c2cc(O)cc(O)c2C(=O)O1`, which Potency is on record?
Its Potency is “inactive”.

For `CC(C)(N)Cc1ccccc1Cl`, which “activity, negative = inhibition” value is on record?
The value was 1.37% [at 28.3 µM] (inactive).
